# Assay outcomes from PubChem.
# Sampled rows, rich in hits. Any-hit rate of the full collection: about 6.3%.
# RORgamma inh: inhibitors of mouse ROR gamma transcriptional activity | AID 2551 | P51450 | Potency, µM (titrated, usually from 53.6 µM), without a hit: at the highest dose activity change, negative = inhibition, usual class: inhibitors | 310,000 compounds, 5.4% hits | Drosophila S2 Gal4-RORgamma UAS-luciferase reporter, 20 h; further: on the % scale 0 is the no-effect control and ±100 the full control effect; nearly all actives have a fitted effect of over 60% in size
# Target sequence (P51450 whole entry, looked up, the tested form may be a part): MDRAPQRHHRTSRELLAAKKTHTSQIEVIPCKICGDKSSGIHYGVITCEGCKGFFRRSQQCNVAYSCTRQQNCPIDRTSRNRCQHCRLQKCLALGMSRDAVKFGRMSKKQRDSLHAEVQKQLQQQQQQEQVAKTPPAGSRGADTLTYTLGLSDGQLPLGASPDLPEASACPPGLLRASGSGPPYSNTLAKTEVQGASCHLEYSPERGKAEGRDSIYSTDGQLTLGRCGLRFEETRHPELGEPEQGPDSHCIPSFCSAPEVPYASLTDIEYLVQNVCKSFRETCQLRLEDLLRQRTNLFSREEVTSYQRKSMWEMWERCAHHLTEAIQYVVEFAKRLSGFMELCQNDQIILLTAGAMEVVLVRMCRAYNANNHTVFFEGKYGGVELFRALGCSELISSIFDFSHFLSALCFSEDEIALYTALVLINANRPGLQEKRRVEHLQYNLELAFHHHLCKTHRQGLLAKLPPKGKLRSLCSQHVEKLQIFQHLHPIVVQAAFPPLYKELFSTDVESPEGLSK
#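 Compounds are pin-transferred onto Drosophila Schneider cells expressing a copper-inducible Gal4–ROR gamma transactivation domain fusion. After 1 hr, copper sulfate is added to 700 uM final; luciferase is read 20 hr later.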
# TGFb SMAD3 inh: inhibitors of TGF-b signaling; HepG2 CAGA-GFP TGF-b/SMAD3 reporter, GFP fluorescence, 18 h; TGF-beta stimulated, 500 pg/mL final; Potency, µM (highest dose often 46.1 µM), for the others: at the highest dose activity, negative = inhibition, actives largely listed as inhibitors; 410,000 compounds, 1.2% hits; further: on the % scale 0 is the no-effect control and ±100 the full control effect; nearly all actives have a fitted effect of over 65% in size
#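 Per well, imaged GFP fluorescence of HEPG2 CAGA-GFP cells gives the signal; cells get compound, then TGF-beta (500 pg/mL final), 18 h at 37 degrees C; %Activity versus -TGF-beta and +DMSO controls.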
# ATXN2 expr inh: reduces ATXN2 reporter expression in HEK-293 cells; HEK-293 ATXN2-luciferase reporter, luminescence, 24 h; Potency, µM (titrated, usually from 57 µM), for inactives: at the highest dose activity change, negative = inhibition, hits mostly inhibitors; 360,000 compounds, 0.72% hits; further: on the % scale 0 is the no-effect control and ±100 the full control effect; nearly all actives have a fitted effect of over 55% in size
#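 ATXN2-luciferase reporter cells (luciferase flanked by upstream and downstream ATXN2 gene portions) were treated 24 h at 37 °C with compounds at up to 57 uM. SteadyGlo luminescence gave expression; GF-AFC fluorescence gave viability.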
# VP16 counter: inhibits Gal4-VP16 luciferase reporter, ROR gamma counter-screen; Drosophila S2 Gal4-VP16 UAS-luciferase, luminescence, 20 h; Potency, µM (titrated, usually from 53.6 µM), inactives show at the highest dose activity, negative = inhibition, actives largely listed as inhibitors; 310,000 compounds, 3.5% hits;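 further: Gal4-VP16 expression switched on by copper sulfate through the metallothionein promoter; on the % scale 0 is the no-effect control and ±100 the full control effect; nearly all actives have a fitted effect of over 50% in size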
# ATXN viability: viability counter-screen for ATXN expression inhibitors. Potency, µM (doses to about 56.7 µM), hits mostly cytotoxic. S2 cells (HEK-293 line with an ATXN2-luciferase reporter) viability, CellTiter-Fluor protease fluorescence, 24 h. 400,000 compounds, 0.49% hits. AID 651635; further: nearly all actives have a fitted effect of over 40% in size
# HepG2 viability: counter-screen for TGF-b inhibitors: cytotoxicity in HepG2 cells. HepG2 CAGA-GFP viability, ATP luminescence, 18 h. Potency, µM (top dose mostly 46.1 µM), inactives show at the top dose activity change, negative = cytotoxicity, usual class: cytotoxic. 410,000 compounds, 0.76% hits
#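 HepG2 CAGA-GFP cells (1000/well, DMEM with 1% FBS) received compound, then TGF-beta at 500 pg/mL final, and were incubated 18 hours at 37 degrees C. Viability was read by CellTiter-Glo luminescence. Media-only wells were set as complete cell-killing and DMSO as no toxicity.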
# Numbers without * were called inactive; i = inactive; ? = inconclusive; nt = no result given; ! = a repeat was not active; [ ] = dose if it differs, or a comment. The call rests on the fitted dose curve; in most records, active means well fitted curve in the direction sought with a large enough effect; inconclusive means small, poorly fitted or top-dose-only effect, or another doubt; inactive means no such curve, though single readings can be large; an effect the other way counts as inactive or inconclusive. Potency means the concentration at half of the fitted maximal effect.
SMILES,RORgamma inh,TGFb SMAD3 inh,ATXN2 expr inh,VP16 counter,ATXN viability,HepG2 viability
COc1ccc(C(CNC(=O)CCNS(=O)(=O)c2ccccc2)N2CCOCC2)cc1 (stereo not drawn),nt,8%,nt,nt,i,0%
Cc1scc(C(=O)N/N=C/c2ccc(OCC(C)C)cc2)c1C,11µM*,0%,0%,?,i,-2%
COc1cccc(NC(=S)N(CCN2CCCCC2)Cc2ccco2)c1,?,7%,-1%,4%,i,-7%
CC(C)(C)c1nnc(NC(=S)Nc2ccccc2)s1,0.28µM*,-19%,22%,0.89µM*,i,-27%
Cc1c(C(=O)NC2CCCCCC2)sc2ncnc(NCC3CCCO3)c12 (stereo not drawn),nt,nt,nt,nt,i,nt
CN(C(=O)CSc1nnc(-c2cccs2)o1)C1CCS(=O)(=O)C1 (stereo not drawn),-3%,-8%,15%,-24%,i,-7%
Nc1[nH]n2c(=O)c3c(nc2c1N=Nc1ccccc1)CCCC3,-28%,0%,?,-7%,?,-19%
Cc1cc(C(=O)CCl)c(C)n1-c1cccc([N+](=O)[O-])c1,8.9µM*,?,?,?,25µM*,-95%
CCn1c(C(=O)N2CCC(C(=O)NCCCSC3CCCCC3)CC2)cc2sccc21,-60%,?,-35%,14µM*,i,-43%
NC(=S)N=Nc1ccc(O)cc1,nt,?,-20%,nt,?,-6%
Cc1cc(N2CCOCC2)n2ncc(-c3ccccc3)c2n1,?,-2%,-48%,13µM*,i,-4%
Cn1nc(CC(=O)N2CCN(c3ccccc3)CC2)c2ccccc2c1=O,-20%,3%,-36%,-7%,i,-1%
COc1ccccc1C(=O)N1CCN(C(=O)[C@H]2O[C@@H](n3ccc(=O)[nH]c3=O)[C@H](O)[C@@H]2O)CC1,nt,17%,-5%,nt,i,-20%
CCC1CN(C(=O)N2CCC(C(=O)NCc3cccc(OC)c3OC)CC2)c2cc(C)ccc2O1 (stereo not drawn),7%,11µM*!,-7%,-1%,i,-18%
CCN(CC)CCCNC(=O)C(=O)Nc1ccc2nc3n(c(=O)c2c1)CCCCC3,nt,16%,-1%,nt,i,-12%
Cc1nn(CCCC(=O)Nc2cc(Oc3ccccc3)cc([N+](=O)[O-])c2)c(C)c1[N+](=O)[O-],2µM*,?,-24%,?,i,-18%
COc1ccc2[nH]c(C)c(CCNS(=O)(=O)c3cc(F)ccc3OC)c2c1,nt,-22%,-3%,nt,i,-25%
CC(C)C[C@H]1CN([C@@H](CC(C)C)CN2CCCC2CN2C(=S)NC[C@@H]2Cc2ccc(O)cc2)C(=S)N1CCc1ccccc1 (stereo partly drawn),nt,?,-24%,nt,?,-2%
COC(=O)c1ccc(C(/C=C/[C@@H](C)C(=O)NCc2cc(C)n(C)n2)NC(=O)OCc2ccccc2)cc1 (stereo partly drawn),12%,nt,nt,-14%,nt,nt
O=C(CCC(=O)N(CC(=O)NC1CCCC1)c1ccccc1F)Nc1nccs1,13µM*,-19%,18%,5%,i,22%
COc1ccc(NC2=NC(=S)N(c3cccc(C)c3)C23CCCCC3)cc1,2µM*,-27%,-33%,?,?,5%
O=C(CSc1nccn1Cc1ccccc1)NCc1ccccc1Cl,nt,-13%,2%,nt,i,-35%
Cc1cccc(C)c1NC(=O)C(c1ccccc1)N1CCN(c2ccc(C(F)(F)F)cn2)CC1 (stereo not drawn),nt,-25%,3%,nt,i,-9%
Cc1cnc(C(=O)Nc2ccccc2F)cn1,-12%,7%,22%,5%,i,-1%
COCc1[nH]nc2c1C(c1ccc(OC)c(OC)c1)C(C#N)=C(N)O2 (stereo not drawn),-11%[10 µM],11%,-3%,7%,i,1%
SMILES,RORgamma inh,TGFb SMAD3 inh,ATXN2 expr inh,VP16 counter,ATXN viability,HepG2 viability
CCSc1cnc(-c2ccccc2)n1CC,13µM*,0%,6%,-27%,i,-13%
CC(C)C(=O)N(Nc1nc2ccccc2s1)C(=O)C(C)C,3%,0%,4%,-15%,i,-10%
C/C(=N/NC(=O)c1cccs1)c1ccc(N2CCOCC2)cc1,-9%,0%,33%,?,i,1%
COc1ccccc1NC(=O)CCCCCN1C(=O)c2cccc([N+](=O)[O-])c2C1=O,-1%,4%,-11%,2%,?,-32%
Cc1cc(Br)c(NC(=O)c2c(-c3c(Cl)cccc3Cl)noc2C)c(Br)c1,8%,0%,nt,-9%,?,7%
Cc1cc2c(cc1C)CSC(c1ccc3ccccc3c1O)SC2,-4%,-3%,-17%,-11%,i,-29%
Cc1ccc(C(=O)Nc2nc(C(N)Cc3ccc(C(F)(F)F)cc3)cs2)cc1 (stereo not drawn),nt,?,?,nt,nt,18µM*
O=C1CSC2(C(=O)N(Cc3ccccc3)c3ccccc32)N1c1ccc(Cl)cc1 (stereo not drawn),nt,-5%,10%,nt,i,-1%
COCCCNC(=O)C1CCC(CNS(=O)(=O)c2ccc3c(c2)CC(C)N3C(=O)C2CC2)CC1 (stereo not drawn),10%,7%,5%,0%,i,1%
NC(=S)N1OC[C@@H]2COc3ccc4ccccc4c3[C@@H]21,?,?,14µM*,4%,i,-23%
Cc1ccc(-c2csc(-c3c[nH]c4ccccc34)n2)c(C)c1,10%,?,24%,-18%,i,20µM*
COC(=O)CCC(=O)Oc1ccc(OC(=O)CCC(=O)OC)cc1,13µM*,nt,nt,?,nt,nt
COc1ccc(/C=C/C(=O)NC(=S)N2CCN(C)CC2)cc1,5.6µM*,-18%,12%,?,i,-1%
CCN(CC)c1ccc(/C=N/NC(=O)c2c(Cl)c(C)nn2C)cc1,5.6µM*,-15%,1%,?,i,-12%
Cc1cc(C)nc(N/N=C/c2ccccc2OCC(=O)O)n1,-24%,4%,-2%,-6%,i,-2%
O=C(Nc1ncc(Cc2ccccc2)s1)C1COc2ccccc2O1 (stereo not drawn),10µM*,7%,66%,2µM*,i,-4%
COc1cccc(C(C)(O)c2nc(-c3cccc(NC(C)=O)c3)cs2)c1 (stereo not drawn),nt,-6%,-8%,nt,?,-18%
Nc1nc(Sc2ccc([N+](=O)[O-])c3nonc23)c2[nH]cnc2n1,nt,?,14µM*,nt,nt,-50%
O=[N+]([O-])c1ccccc1/C=N/Nc1nnc(-c2ccccc2)c(-c2ccccc2)n1,3.2µM*,23%,0%,3.2µM*,?,-2%
COCCCNC(=O)Cn1c(=O)nc(-c2ccccc2)c2ccccc21,nt,13%,nt,nt,nt,3%
